# In the library only some 3.5% were active in any assay of this set; here they are far more common.
# FBW7 act = activators of human E3 ligase FBW7; normalized activity (activation), % at 26.1 µM; AID 1259310; Q969H0; AlphaScreen FBW7–phospho-cyclin E peptide binding, activator screen; actives 0.13% (n = 650,000); in the data active = normalized activity above about 1.9%;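 also: purified mutant Fbw7 with reduced substrate affinity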
# MITF inh = inhibitors of human MITF; O75030; AlphaScreen MITF homodimerization, bead proximity signal; inhibition, % at 2.6 µM; actives 0.91% (n = 650,000); AID 1259374; in the data active = inhibition above about 50%;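 also: 0% = vehicle wells with protein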
# Target sequence (O75030 whole entry, looked up): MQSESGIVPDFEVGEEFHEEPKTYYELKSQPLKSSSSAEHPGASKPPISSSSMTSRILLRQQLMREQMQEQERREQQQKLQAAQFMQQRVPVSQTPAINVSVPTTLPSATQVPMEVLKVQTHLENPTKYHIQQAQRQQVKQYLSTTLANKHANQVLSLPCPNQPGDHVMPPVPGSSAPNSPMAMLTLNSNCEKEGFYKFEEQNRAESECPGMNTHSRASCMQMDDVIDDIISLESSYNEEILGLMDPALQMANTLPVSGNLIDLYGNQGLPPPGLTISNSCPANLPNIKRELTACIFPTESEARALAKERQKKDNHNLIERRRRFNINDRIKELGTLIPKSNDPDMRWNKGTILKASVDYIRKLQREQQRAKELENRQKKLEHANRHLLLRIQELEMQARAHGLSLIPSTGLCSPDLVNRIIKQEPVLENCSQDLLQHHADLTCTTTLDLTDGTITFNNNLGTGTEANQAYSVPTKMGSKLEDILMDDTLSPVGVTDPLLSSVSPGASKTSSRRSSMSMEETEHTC
# GPR151 activ = activates the human receptor GPR151; PathHunter beta-arrestin GPR151 cells, luminescence; activation, % at 11.2 µM; actives 1% (n = 650,000); in the data active = activation above about 4.9%;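 also: 0% = median of compound wells and 100% = cells with positive control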
# TEAD-YAP block = TEAD-YAP interaction inhibition. HEK-TIYL cells, TEAD-Gal4/YAP UAS-luciferase luminescence. inhibition, % at 9.12 µM. actives 1.4% (n = 640,000). AID 1259422; in the data active = inhibition above about 32%;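 also: 0% = median of test compound wells and 100% = reference inhibitor wells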
# An asterisk follows results filed as active; . = not tested or not shown.
SMILES,FBW7 act,MITF inh,GPR151 activ,TEAD-YAP block
C=CCn1c(SCC(=O)N2CCN(c3ccccc3)CC2)nnc1-c1ccccc1O,0,22,-2,33*
O=C1C(=O)N(c2nc3ccccc3s2)C(c2ccc3c(c2)OCO3)/C1=C(\O)c1ccccc1 (stereo not given),0,-13,1,-38
COc1cc(C2C3=C(CCCC3=O)Nc3ccc4ncccc4c32)ccc1OC(C)=O (stereo not given),0,17,1,54*
CC1=NN(c2ccccc2)C(=O)/C1=C(/c1ccccc1)N1CCOCC1,0,-5,1,40*
CN(C)c1ccc(C(=O)NCCCCCC(=O)NO)cc1,.,0,1,.
CN1C(=O)C(=Cc2ccc(OCc3cccc(C(=O)O)c3)cc2)C(=O)N(C)C1=O,0,0,-9,43*
O=C(O)c1ccc2c(c1)ncn2C1CCCCCC1,0,-1,0,3
Cc1nc(NCc2ccc3c(c2)OCO3)c2c(C)c(C)sc2n1,0,6,2,39*
CNC(=O)c1ccc(Nc2cc(Nc3ccccc3C(=O)NC)c(C(F)(F)F)cn2)nc1,0,13,-1,88*
O=C(Nc1cccc2ccccc12)c1cc([N+](=O)[O-])ccc1Cl,0,14,2,60*
N#Cc1cc2cc3c(cc2nc1SCC(=O)N1CCCCCC1)OCO3,0,9,1,-8
CCCOC(=O)c1cccc(NC(=O)/C=C\C(=O)O)c1,0,1,0,7
Cc1sc(NC(=O)c2ccco2)c(C(c2cccnc2)N2CCCCC2)c1C (stereo not given),0,2,4,41*
COc1ccc(/C=C(\C#N)C(=O)Nc2ccc(Br)cc2F)c(OC)c1,0,-2,0,-2
COc1ccccc1N1CCN(c2ncnc3c2cnn3-c2cccc(C)c2)CC1,0,-6,3,16
CC(=O)c1nn(-c2ccc([N+](=O)[O-])cc2)cc1C(=O)c1cccs1,0,13,-1,-1
O=C(Nc1ncc(Cc2ccccc2Cl)s1)c1cccc2ccccc12,0,-15,-1,35*
CCCN(CCC)S(=O)(=O)c1ccc(C(=O)NCCOc2ccccc2Cl)cc1,0,5,-1,0
Cc1cc(NS(=O)(=O)c2ccc3c(c2)CCN3C(=O)C2CC2)ccc1Br,1,10,0,11
N#CCC(=O)N/N=C/c1ccc(N2CCOCC2)o1,0,54*,-1,0
COc1ccc(C(=O)C2CCCN(S(=O)(=O)c3c(C)nn(C)c3Cl)C2)c(C)c1 (stereo not given),0,17,1,8
Clc1cccc(-n2ncc3c(N4CCOCC4)ncnc32)c1,0,-16,-3,71*
CN1CCN(Cc2c(O)ccc3c(=O)c(Oc4ccc(C(C)(C)C)cc4)c(C(F)(F)F)oc23)CC1,1,3,-1,34*
COc1cccc(Nc2cc(N3CCCCC3)c3noc4c3c2C(=O)c2ccccc2-4)c1,-1,41,-2,0
O=C(Nc1ccc(Oc2ccccc2)cc1)c1ccc(F)c(S(=O)(=O)NC2CCCC2)c1,0,0,0,65*
SMILES,FBW7 act,MITF inh,GPR151 activ,TEAD-YAP block
CC(=O)NCc1ccc(-c2nc3ccccc3s2)cc1,0,-4,-5,-3
COc1cc(-c2cnc3c(NC4CCC(O)CC4)nccn23)cc(OC)c1OC (stereo not given),0,0,0,15
OCCNc1nc(Nc2ccc(-n3ccnc3)cc2)nc2c1ncn2-c1ccccc1,0,8,0,42*
Cc1nn(C)c(C)c1S(=O)(=O)N1CCCC(C(=O)N2CCN(c3ccccc3)CC2)C1 (stereo not given),0,-11,0,-3
NC(=S)N/N=C/c1c(O)ccc2ccccc12,0,78*,-1,4
CCN1C(=O)N(CC)C2NC(=S)NNC21 (stereo not given),0,7,2,82*
CCN(CC)S(=O)(=O)c1ccc2c(c1)N(CC(=O)NC1CCC(C)CC1)C(=O)CO2 (stereo not given),0,16,-1,11
c1ccc(Nc2ccn3ncc(-c4ccc(N5CCOCC5)cc4)c3n2)cc1,1,24,0,-9
CC(C)(C)C(=O)Nc1ccc2nn(-c3ccccc3)nc2c1,0,-2,2,82*
COc1ccc(-n2nc3c(c2NC(=O)c2cc([N+](=O)[O-])ccc2Cl)CSC3)cc1,0,13,2,61*
COc1cc(SC)ccc1C(=O)Nc1nc2c(s1)CCCC2,0,5,-7,98*
O=[N+]([O-])c1ccc(N2CCOCC2)cc1NCCO,0,14,0,-8
Cc1ccc(-c2csc3nnc(SCC(=O)NCCc4ccccc4)n23)cc1,0,0,0,4
CCCc1cc(C(=O)NNC(=S)NCc2ccco2)cs1,0,-5,1,3
CC1=C(C(=O)OC(C)C)C(c2cccc(Oc3ccccc3)c2)C(C(=O)OC(C)C)=C(C)N1,0,-6,-1,7
CCN(CC)C(=O)CCc1nc(-c2cccc(OC)c2)no1,0,-1,-1,-38
CC(C)[C@@H](Cn1nnc2ccccc21)NC(=O)c1ccc2c(c1)n(C)c(=O)n2C,0,-5,0,3
CCc1ccc(-c2cc(C(=O)Nn3cnnc3)c3ccccc3n2)cc1,0,7,-3,82*
COC(=O)c1ccc(NC(=O)c2ccc(C)cc2Cl)cc1,0,8,-1,-26
COc1ccc(-c2noc(CN(Cc3ccccn3)CC3CCCO3)n2)c(OC)c1OC (stereo not given),0,-4,1,39*
O=C(NC1CCCCC1)c1cnc(N2CCN(c3ncccn3)CC2)c2ccccc12,0,2,-1,0
CCOc1ccc(S(=O)(=O)Nc2ccc3oc(C)c(C(=O)OCCOC)c3c2)cc1,0,3,-1,57*
CN(C)/N=C/C=C1\CC/C(=C\c2ccco2)C1=O,0,55*,1,-42
O=C(Nc1ccccc1)NC1(C(=O)O)CCCCC1,0,-8,-1,-3
COc1ccccc1OCC(=O)NNC(=O)C1CCCO1 (stereo not given),0,-5,-1,-7
N#C/C(=C\C=C\c1ccc([N+](=O)[O-])o1)c1nc2ccccc2[nH]1,0,43,-1,59*
C=CCc1ccc(OC)c(OCc2ccccc2)c1,0,22,-1,3
CC1=C/C(=N\Nc2nc3ccccc3[nH]2)CC1,0,2,-9,32*
COc1ccc(-c2cn3c(C(=O)N4CCN(c5ccccc5OC)CC4)csc3n2)cc1,0,2,0,-8

# Source: PubChem BioAssay
